Screening data: PubChem BioAssay, NMMLSC
MEP2 TOR yeast: modulators of TOR pathway MEP2-GFP in S. cerevisiae. S. cerevisiae MEP2-GFP strain, flow cytometry GFP, 3 h; 100% = DMSO control level. GFP response vs DMSO, % at 10 µM. 330,000 compounds, 0.51% hits;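 active means GFP response versus DMSO above a set limit, roughly screen mean plus 3 SD, cut at about 180% in these data; inconclusive means fewer than 70 cells counted for a yeast strain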;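 further: median GFP fluorescence of the barcode-gated MEP2-GFP cells per well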
DSG3 Ab inh: blocks pemphigus antibody binding to human desmoglein-3. AID 588358. binding (percent of control), % at 10 µM. 310,000 compounds, 0.48% hits. DSG3-coupled beads, scFv-anti-DSG3-GFP binding, flow cytometry; active compounds read low. P32926;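 active means binding more than 3 SD below its plate's average and above zero; inconclusive means below that plate limit but binding exactly zero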;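 further: hits lower antibody fragment binding to DSG3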
Target sequence (P32926 whole entry, looked up, the tested form may be a part): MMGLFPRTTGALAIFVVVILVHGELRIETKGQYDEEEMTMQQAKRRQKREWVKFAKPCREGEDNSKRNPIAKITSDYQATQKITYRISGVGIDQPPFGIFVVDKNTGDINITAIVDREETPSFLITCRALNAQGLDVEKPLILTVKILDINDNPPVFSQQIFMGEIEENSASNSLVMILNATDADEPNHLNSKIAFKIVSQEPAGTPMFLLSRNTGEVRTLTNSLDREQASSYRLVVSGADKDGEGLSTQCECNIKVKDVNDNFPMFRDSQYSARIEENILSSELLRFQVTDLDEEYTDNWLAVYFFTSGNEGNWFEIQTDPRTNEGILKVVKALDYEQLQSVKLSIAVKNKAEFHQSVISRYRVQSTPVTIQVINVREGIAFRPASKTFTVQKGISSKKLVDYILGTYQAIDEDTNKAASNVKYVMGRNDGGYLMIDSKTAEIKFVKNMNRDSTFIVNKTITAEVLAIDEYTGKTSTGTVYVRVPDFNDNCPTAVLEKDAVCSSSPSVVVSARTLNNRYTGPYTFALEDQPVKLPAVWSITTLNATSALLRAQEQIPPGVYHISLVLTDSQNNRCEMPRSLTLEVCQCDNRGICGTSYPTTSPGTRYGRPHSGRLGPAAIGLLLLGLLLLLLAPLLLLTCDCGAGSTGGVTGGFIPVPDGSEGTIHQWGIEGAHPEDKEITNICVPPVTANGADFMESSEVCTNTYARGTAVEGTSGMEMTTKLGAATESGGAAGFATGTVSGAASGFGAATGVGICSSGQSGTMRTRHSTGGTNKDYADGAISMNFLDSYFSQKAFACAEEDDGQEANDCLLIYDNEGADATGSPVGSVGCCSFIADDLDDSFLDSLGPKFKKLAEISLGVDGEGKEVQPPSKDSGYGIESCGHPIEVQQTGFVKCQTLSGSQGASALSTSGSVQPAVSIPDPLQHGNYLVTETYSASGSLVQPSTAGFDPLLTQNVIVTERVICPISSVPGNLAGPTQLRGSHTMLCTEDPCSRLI
AGP1 TOR yeast: modulators of TOR pathway AGP1-GFP in S. cerevisiae; S. cerevisiae AGP1-GFP multiplex flow cytometry, 3 h; GFP as percent of DMSO wells; GFP response vs DMSO, % at 10 µM; 320,000 compounds, 0.02% hits; AID 2066;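 active means GFP response relative to DMSO above a set limit, near screen average plus 3 SD, cut at about 150% in these data; inconclusive means fewer than 70 cells counted for the yeast strain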;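 further: median GFP channel fluorescence of the gated AGP1 strain per well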
CIT2 TOR yeast: alters CIT2-GFP fluorescence in TOR pathway yeast screen | S. cerevisiae CIT2-GFP strain, flow cytometry, 3 h; 100 means same as DMSO wells | GFP response vs DMSO, % at 10 µM | 320,000 compounds, 0.065% hits | AID 2029;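 active means GFP response relative to DMSO above a set limit, near the screen mean plus 3 SD, cut at about 150% in these data; inconclusive means Fewer than 70 cells measured for a yeast strain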;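 further: ratio of well median GFP fluorescence to mean of DMSO wells on the plate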
RPL19A TOR yeast: alters RPL19A-GFP fluorescence in TOR pathway yeast screen; S. cerevisiae RPL19A-GFP strain, flow cytometry, 3 h; active compounds read low; percent response vs DMSO, % at 10 µM; 330,000 compounds, 0.3% hits;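 active means percent response vs DMSO below 50%; inconclusive means fewer than 70 events counted for the yeast strain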;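 further: median channel GFP fluorescence of the barcoded RPL19A-GFP strain; lower means less RPL19A-GFP as with rapamycin TOR inhibition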
LAP4 TOR yeast: alters LAP4-GFP fluorescence in TOR pathway yeast screen. AID 2023. 320,000 compounds, 0.34% hits. S. cerevisiae LAP4-GFP multiplex, flow cytometry GFP, 3 h; median GFP as percent of DMSO wells. GFP response vs DMSO, % at 10 µM;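 active means GFP response vs DMSO above a set limit, about the screen mean plus 3 SD, cut at about 150% in these data; inconclusive means under 70 cell events counted for the yeast strain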
Numbers stand for hits; n = inactive; u = inconclusive; x = no result given; [ ] = remark or other dose. Shown are actives, neighbours in structure and some others; about 1.2% of the full set was active somewhere.

SMILES	MEP2 TOR yeast	DSG3 Ab inh	AGP1 TOR yeast	CIT2 TOR yeast	RPL19A TOR yeast	LAP4 TOR yeast
OC1(c2ccc(F)cc2)CSC(=Nc2cccnc2)N1Cc1ccco1 (configuration not stated)	n	n	n	n	n	197
CC1CCc2[nH]c3ccc(C(=O)N(C)CC(=O)Nc4ccccc4C(F)(F)F)cc3c2C1 (configuration not stated)	n	n	n	n	n	n
Cc1ccc(S(=O)(=O)NCC(=O)Nc2ccc(C(F)(F)F)cc2)cc1	n	n	x	u	41[may fluoresce violet]	n
CCOC(=O)c1c(-c2ccccc2)c[nH]c1C	x	70	x	x	x	x
Cc1ccc(O)c(NC2=C(Cl)C(=O)N(Cc3ccccc3)C2=O)c1	x	n	x	x	x	x
Oc1cc(-c2ccncc2)cc2cccnc12	n	n	n	n	n	n
CC(=O)c1cc2c(cc1NC(=O)c1ccc(Cl)cc1)OCCO2	n	31	n	n	n	n
Cc1cnc(NS(=O)(=O)c2ccccc2)c(C)n1	n	66	n	n	n	n
COc1ccc(C(=O)c2ccccc2)cc1	n	n	n	n	n	n
CSc1cccc(NC(=S)Nc2ccc(F)cc2)c1	576[may fluoresce violet]	x	x	x	n	x
COC(=O)[C@H]1C[C@H](OC(=O)NC2CC2)[C@@]2(O)CN(S(=O)(=O)c3ccc(C)cc3)CC2[C@H]1C(=O)OC (some centres not stated)	x	n	x	x	x	x
CC(C)(C)OC(=O)N[C@@H](Cc1ccccc1)C(=O)NCC1CCC(C(=O)N[C@@H](CC(=O)O)C(=O)O)CC1 (some centres not stated)	n	n	n	n	n	n
C#CCOCCOCCOCCNc1nc(N2CCN(C(=O)CCCCCCCCCCNC(=O)[C@H](CCCCN)n3cc(C)nn3)CC2)nc(N2CCN(C(=O)CCCCCCCCCCNC(=O)[C@@H]([C@H](C)O)n3cc(C)nn3)CC2)n1	n	n	n	n	n	n
CC1CCCCC1NC(=O)CN1C(=O)NC(C)(c2cccc(Br)c2)C1=O (configuration not stated)	n	n	n	n	n	n
N#Cc1cncc(-c2ccc3c(c2)OCCOCCOCCOCCOCCO3)n1	233[may fluoresce violet]	n	u	u	25[may fluoresce violet]	n
O=Cc1c(NC2CCCCC2)c2ccccc2[nH]c1=O	n	74.3	n	n	n	n
C=CC[C@H](CC(=O)OC(C)(C)C)C(=O)OC[C@@H]1CCCN1C(=O)[C@H](CC=C)CC(=O)N[C@H](CO)Cc1ccccc1	n	n	n	n	n	n
Cc1cccc(OCC(=O)NC(=S)Nc2ccc(S(=O)(=O)NC3CCCCC3)cc2)c1	n	63	n	n	n	n
CCOc1ccccc1C(=O)NCC(=O)N1CCC(C)CC1	n	n	n	n	n	n
O=Nc1c(O)c2ccccc2c2ccccc12	n	n	n	n	n	210
CCc1cc(=O)oc2c(C)c(OCC(=O)N3CCCc4ccccc43)ccc12	248.1[may fluoresce violet]	n	u	u	38.5[may fluoresce violet]	n
CCC1(c2ccc(F)cc2)NC(=O)N(CC(=O)Nc2cccc(S(=O)(=O)N3CCOCC3)c2)C1=O (configuration not stated)	x	n	x	x	x	x
COc1ccc(OC)c(Cc2nnc(CCC(=O)NCc3nc4ccccc4s3)o2)c1	n	n	n	n	n	n
CC(=O)c1cccc(NC(=O)CSc2nc(C3CC3)nc3ccccc23)c1	n	n	u	u	32[may fluoresce violet]	n
O=S(=O)(c1cccc(S(=O)(=O)N2CCOCC2)c1)N1CCCCC1	279.0[may fluoresce violet]	n	u	u	39.8[may fluoresce violet]	n
SMILES	MEP2 TOR yeast	DSG3 Ab inh	AGP1 TOR yeast	CIT2 TOR yeast	RPL19A TOR yeast	LAP4 TOR yeast
Cc1ccc(Nc2cc(C)nn2-c2nc(C)cc(=O)[nH]2)cc1	n	n	n	n	n	151.7
COCCN1C(=O)c2ccccc2C(C(=O)NCCN(C)C)C1c1ccc(F)cc1 (configuration not stated)	464[may fluoresce violet]	x	n	u	n	n
CCOc1ccc(/C=C2\CCCc3c2nc2ccccc2c3C(=O)O)cc1OC	n	x	n	n	n	n
COc1ccc(C(CNC(=O)Cc2c(F)cccc2Cl)N2CCCCC2)cc1 (configuration not stated)	299[may fluoresce violet]	n	n	u	n	n
COc1ccc(C(=O)c2nccc3ccccc23)cc1	185	x	n	n	n	n
CC(C)C(C(=O)NCc1ccco1)N(Cc1ccco1)C(=O)CNS(=O)(=O)c1ccc(F)cc1 (configuration not stated)	u	x	u	u	24[may fluoresce violet]	n
O=Cc1c(NCc2ccc(F)cc2)c2ccccc2[nH]c1=O	n	n	n	n	n	n
COc1ccc(NC(=O)N(C)C[C@H]2Oc3ccc(NC(=O)Nc4c(C)noc4C)cc3C(=O)N([C@H](C)CO)C[C@@H]2C)cc1	n	n	n	n	n	n
CSc1ccc(C2=C/C(=C3/SC(=S)NC3=O)c3ccccc3O2)cc1	x	80.7	x	x	x	x
CCC(C)NC(=O)c1ccc(N2CC3CC(C2)c2cccc(=O)n2C3)c(NC(=O)c2c(F)cccc2F)c1 (configuration not stated)	x	n	x	x	x	x
CCCCC(=O)Nc1nn(C)c2nc3c(C)cccc3cc12	359[may fluoresce violet]	n	u	u	42[may fluoresce violet]	n
COc1ccc(CCN(C)S(=O)(=O)c2ccc(Cl)nc2)cc1OC	n	n	n	n	n	n
COC(=O)c1[nH]c2ccc(Cl)cc2c1NC(=O)CCN1CCN(C2CCCCC2)CC1	n	n	n	n	n	n
c1ccc2sc(SN3CCOCC3)nc2c1	n	79.9	n	n	n	n
N#C/C(=C\c1ccc(N2CCOCC2)o1)c1ccccc1	n	n	n	n	n	n
CCCc1nnc(NC(=O)C2CC(=O)N(C3CCCC3)C2)s1 (configuration not stated)	n	n	n	n	n	n
O=C(N[C@@H](Cc1ccccc1)C(=O)N[C@@H](Cc1ccccc1)C(=O)O)OCc1ccccc1	n	n	n	n	n	n
O=C(CSc1nc(O)cc(=O)n1-c1ccccc1)Nc1ccc2c3c(cccc13)CC2	n	41.3	n	n	n	n
CCCc1cc(=O)oc2cc(C)cc(OCC(=O)Nc3ccc(CN4CCOCC4)cc3)c12	271[may fluoresce violet]	n	u	u	28[may fluoresce violet]	n
COc1cc(C(=O)NNC(=O)COc2ccc(Cl)cc2)ccc1OCC(=O)N1CCOCC1	n	n	n	n	n	n
Cc1cc(=O)oc2cc(NS(=O)(=O)c3ccccc3)ccc12	560.9[may fluoresce violet]	n	n	u	n	n
O=C(CN1CCC(n2nnc3cc(C(F)(F)F)ccc32)CC1)N1CCc2ccccc21	n	82	n	n	n	n
COc1ccc(C(C)=O)cc1COC(=O)c1ccc2c(c1)OCO2	n	n	n	n	n	n
